# Columns and labels:
# [1] = system: Human papillomavirus type 1a protein E7 (residues 44-93); assay: small molecules binding HPV E7 44-93 – biochemical, small-molecule microarray, residues 44-93, 635 nm fluorescence, primary screen (AID 1108); conditions: fluorescence 635 nm, higher = more signal;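 further: E7 fragment applied at 1 µg/mL in TBST for 1 h at 4 C; score combines spot fluorescence with its signal to noise ratio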
# [2] = hepatitis C replication reporter changes, two-sided – Huh7 cells, luciferase reporter, HCV replication inhibitor project, primary screen (AID 1109); conditions: Huh7 HCV replicon luciferase reporter, 48 h; higher = more signal;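 further: huh7 hepatoma cells harbouring a luciferase neomycin HCV replicon reporter; luciferase luminescence as measure of HCV replicon replication; test concentration not given here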
# [3] = molecular target: Left-right determination factor 2 (Homo sapiens) (UniProt O00292); assay: small molecules binding LEFTY2 protein – biochemical, small-molecule microarray, 635 nm fluorescence scan, primary screen (AID 1110); conditions: higher = more signal
# [4] = molecular target: Calmodulin-1 (Homo sapiens) (UniProt P0DP23); assay: small molecules binding calmodulin-1 with EGTA – biochemical, small-molecule microarray, Cy5-labelled CALM1, profiling panel (AID 1111); conditions: Cy5-CALM1 binding fluorescence, higher = more signal;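 further: labelled calmodulin applied in Tris saline Tween buffer holding calcium plus EGTA and DTT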
# [5] = molecular target: Calmodulin-1 (Homo sapiens) (UniProt P0DP23); assay: small molecules binding Ca-loaded calmodulin-1 – biochemical, small-molecule microarray, Cy5-labelled CALM1, plus calcium, artefact control for SMM control-protein annotation, profiling panel (AID 1112); conditions: Cy5-CALM1 binding fluorescence, higher = more signal;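 further: score merges spot fluorescence with signal to noise from triplicate slides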
# [6] = probe aWnt5a binding to arrayed compounds – biochemical, biotinylated probe, 635/667 nm fluorescence, primary screen (AID 1113); conditions: small-molecule microarray, higher = more signal;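 further: score merges 667 nm fluorescence intensity with signal-to-noise per printed feature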
# [7] = probe aShh binding to arrayed compounds – biochemical, biotinylated probe, 635/667 nm fluorescence, primary screen (AID 1114); conditions: small-molecule microarray, higher = more signal;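 further: probe is biotin-labelled aShh protein from a stem cell growth factor screen; measures binding of labelled protein to compounds printed on the slide; score merges feature fluorescence at 667 nm with signal-to-noise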
# [8] = probe aNog binding to arrayed compounds – biochemical, biotinylated probe, 635/667 nm fluorescence, primary screen (AID 1115); conditions: small-molecule microarray, higher = more signal;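 further: probe is biotinylated aNog protein used at 0.15 µg/mL for 1 h at 4 C; z-score combines 667 nm fluorescence of each spot with its signal to noise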
# [9] = molecular target: Torsin-1A-interacting protein 1 (Homo sapiens) (UniProt Q5JTV8); assay: compound microarray binding of lysate hLAP1 – cell lysate, small-molecule microarray, COS7 lysate, 635/667 nm fluorescence, primary screen (AID 1116); conditions: 635 nm fluorescence, higher = more signal
# [10] = molecular target: Alpha-bungarotoxin (Bungarus multicinctus) (UniProt P60615); assay: compounds binding labelled alpha-BTX control protein – biochemical, small-molecule microarray, Alexa647 label, 635/667 nm fluorescence, artefact control for SMM control protein annotation, profiling panel (AID 1117); conditions: alpha-BTX-A647 binding fluorescence, higher = more signal
# Alpha-bungarotoxin (Bungarus multicinctus), sequence (P60615 whole entry, looked up): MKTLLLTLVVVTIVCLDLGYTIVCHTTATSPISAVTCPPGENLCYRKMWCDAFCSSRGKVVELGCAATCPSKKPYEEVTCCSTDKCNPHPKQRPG
# Torsin-1A-interacting protein 1 (Homo sapiens), sequence (Q5JTV8 whole entry, looked up): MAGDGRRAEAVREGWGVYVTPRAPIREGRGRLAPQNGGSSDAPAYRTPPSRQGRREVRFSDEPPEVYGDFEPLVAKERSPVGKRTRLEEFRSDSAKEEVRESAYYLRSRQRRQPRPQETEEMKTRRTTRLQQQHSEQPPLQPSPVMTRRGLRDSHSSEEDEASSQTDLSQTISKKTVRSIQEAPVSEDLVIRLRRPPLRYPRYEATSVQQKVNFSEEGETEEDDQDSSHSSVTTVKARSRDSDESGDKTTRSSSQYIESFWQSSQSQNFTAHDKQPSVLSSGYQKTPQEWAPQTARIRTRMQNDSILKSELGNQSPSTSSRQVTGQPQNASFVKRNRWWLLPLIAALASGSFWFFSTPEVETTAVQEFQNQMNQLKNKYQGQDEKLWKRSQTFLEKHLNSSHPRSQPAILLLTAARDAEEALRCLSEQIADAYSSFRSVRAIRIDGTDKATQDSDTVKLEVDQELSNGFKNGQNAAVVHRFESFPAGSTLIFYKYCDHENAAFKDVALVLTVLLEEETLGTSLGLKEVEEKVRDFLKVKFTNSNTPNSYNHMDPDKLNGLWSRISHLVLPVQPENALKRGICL
# Left-right determination factor 2 (Homo sapiens), sequence (O00292 whole entry, looked up): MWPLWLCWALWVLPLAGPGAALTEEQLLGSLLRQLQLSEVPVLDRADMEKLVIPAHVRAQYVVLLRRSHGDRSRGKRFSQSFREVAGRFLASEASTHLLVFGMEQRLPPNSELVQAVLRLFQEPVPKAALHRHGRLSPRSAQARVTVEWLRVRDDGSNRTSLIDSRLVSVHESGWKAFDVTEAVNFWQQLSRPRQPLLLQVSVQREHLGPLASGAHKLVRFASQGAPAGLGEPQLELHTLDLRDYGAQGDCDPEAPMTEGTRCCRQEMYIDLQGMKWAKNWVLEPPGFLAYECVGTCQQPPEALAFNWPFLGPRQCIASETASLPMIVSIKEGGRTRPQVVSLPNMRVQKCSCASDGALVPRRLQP
SMILES,composite z-score [1],z-score [2],composite z-score [3],composite z-score [4],composite z-score [5],composite z-score [6],composite z-score [7],composite z-score [8],composite z-score [9],composite z-score [10]
COC(=O)[C@@]1(Cc2ccc(OC)cc2)[C@H]2c3cc(C(=O)N4CCCC4)n(CCCNc4ncc(C(F)(F)F)cc4Cl)c3C[C@H]2CN1C(=O)c1ccccc1,0.958,-2.32,0.0792,1.33,0.74,0.901,0.76,-0.447,-0.0323,0.884
CC(C)OC(=O)C=C1C[C@@H](c2cccc(Cl)c2)O[C@@H](c2cccc(Cl)c2)O1,0.597,-0.825,-0.869,1.39,1.05,-0.0735,-0.0035,-0.43,1.58,0.381
COC(=O)[C@@]1(Cc2ccccc2)[C@H]2c3cc(C(=O)N4CCCC4)n(Cc4c(CO)[nH]cc(C)c4=O)c3C[C@H]2CN1C(=O)c1ccccc1,-0.596,-0.783,-0.169,1.71,0.893,0.0775,-0.181,1.28,2.02,0.546
CC(C)(C)OC(=O)CC[C@]1(C(N)=O)N=C(c2ccc(OCCCO)cc2)O[C@H]1c1ccccc1,-0.0059,0.666,-0.23,2.64,1.66,0.116,0.707,1.36,3.07,2.12
COC(=O)[C@@]1(Cc2ccc(F)cc2)[C@H]2c3cc(C(=O)N(C)C)n(Cc4cc(C)n(C)n4)c3C[C@H]2CN1C(=O)c1ccccc1,0.923,0.107,-0.476,2.43,0.669,0.418,-0.0324,1.82,2.58,0.42
C=C(CCCC)/C(=C/C[C@H](OC(=O)c1ccncc1)c1ccc(OCCO)cc1)c1cc(C(=O)OC)ccc1OC,1.09,-2.01,0.318,0.226,0.176,0.0491,0.216,-0.158,1.26,0.378
COCCCNC(=O)[C@@]1(Sc2ccc(C)cc2)CC(=O)N(Cc2ccccc2Cl)[C@@H]1c1ccc(CO)cc1,1.36,-1.75,0.585,0.532,-0.184,0.0706,0.275,-0.205,0.566,1.25
O=C1C2C=CC(C(O)c3cc(C(F)(F)F)cc(C(F)(F)F)c3)N(Nc3ccccc3)C2C(=O)N1c1ccccc1 (stereo not given),1.44,-0.761,-0.457,0.925,0.388,-0.0425,-0.358,0.341,1.07,0.63
Cc1ccc(/C=C/C=O)cc1,0.134,0.626,-0.419,0.619,-0.524,-0.213,-0.0146,-0.299,-0.0785,0.185
COc1ccc(C(=O)Nc2ccc(CN3C(=O)[C@]4(O[C@H](CC(=O)N5CCC[C@H]5CO)[C@@H]([Si](C)(C)c5ccc(OC)cc5)[C@@H]4C)c4ccccc43)cc2)cc1,1.4,-3.86,0.471,0.453,-0.171,-0.0445,0.0639,0.116,1.08,0.748
CC(=O)Nc1cc(Br)ccc1C(=O)NCc1ccccc1,1.09,-0.0162,-0.174,0.851,0.517,-0.0346,-0.16,-0.196,0.341,0.809
CCCCC(O)C1C=CC2C(=O)N(C)C(=O)C2N1N1CCCCC1 (stereo not given),1.34,0.0634,0.462,0.0471,-0.665,0.0251,0.156,-0.294,0.893,1.16
CCN(CC)c1ccc(N2CC=CC34O[C@@H]5C=CCOC(=O)[C@@H]5[C@H]3C(=O)N(CCCCCCO)[C@@H]4C2=O)cc1 (stereo not given in full),1.01,-1.4,-0.699,-0.333,0.48,-0.152,-0.0035,-0.248,2.01,-0.226
C=CC[C@@]1(C(=O)N2CCCCC2)N=C(c2ccc(OCCCO)cc2)O[C@@H]1c1ccccc1CN=[N+]=[N-],1.48,-2.39,0.0868,1.75,0.797,0.104,0.57,1.18,1.76,2.05
CCCCN1CC=CC23O[C@@H]4C=CCCOC(=O)C4[C@H]2C(=O)N(CCCCCO)[C@@H]3C1=O (stereo not given in full),-0.977,-0.698,-0.646,-0.107,-0.589,-0.208,-0.138,-0.033,-0.865,0.0086
C=CC[C@]1(C(=O)N2CCOCC2)N=C(c2ccc(OCCCO)cc2)O[C@H]1c1ccccc1N=[N+]=[N-],1.47,-1.43,0.258,1.47,0.667,0.0839,0.308,1.76,1.9,0.92
CCCC=C(CCC)[C@@H](NC(=O)OCC(C)C)c1ccccc1,0.861,-1.18,-0.0453,1.65,0.438,0.806,0.717,1.99,0.226,0.703
CCCC1(C(=O)OC)C=C2C(=C(c3ccccc3)C(=O)C2C)CN1 (stereo not given),-0.719,-1.85,0.0193,0.155,-0.253,-0.0203,0.108,1.75,1.05,0.287

SMILES,composite z-score [1],z-score [2],composite z-score [3],composite z-score [4],composite z-score [5],composite z-score [6],composite z-score [7],composite z-score [8],composite z-score [9],composite z-score [10]
CC(=CC1CCCCC1)[C@@H](NC(=O)c1cccnc1)c1ccc(-c2ccccc2)cc1,0.0493,-2.14,-0.405,0.139,0.735,-0.13,-0.0403,0.747,-0.217,-0.124
COC(=O)C[C@H]1O[C@@H](CCc2ccccc2)[C@@H](C)[C@@H]1[Si](C)(C)c1ccc(OC)cc1,-0.504,-0.638,-0.0374,-0.606,0.125,-0.232,-0.439,-0.266,-0.562,-0.763
COCCCNC(=O)[C@@]1(Cc2ccccc2CN=[N+]=[N-])N=C(c2ccc(OCCCO)cc2)O[C@H]1c1ccccc1CN=[N+]=[N-],1.37,-3.39,-0.443,1.36,0.875,0.173,0.311,-0.69,0.852,1.84
COC(=O)[C@@]1(Cc2ccccc2)[C@H]2c3cc(C(=O)N(C)C)n(Cc4ccc(OC)c(OC)c4)c3C[C@H]2CN1C(=O)c1ccccc1,1.46,-2.35,-0.394,1.71,0.873,0.229,0.187,2.35,1.1,1.07
C[N+](C)(C)CCCC[C@@H]1NC(=O)[C@H]2C[C@@H](C(=O)NCCCCCCNC(=O)CS)[C@@H](c3ccc(O)cc3)N2C1=O,-1.07,-0.237,-1.4,-0.493,0.55,-0.178,-0.138,-0.0604,1.51,0.539
CC(c1ccccc1)C(O)C1C=CC2C(=O)N(c3ccccc3)C(=O)C2N1Nc1ccccc1 (stereo not given),1.5,-2.44,-0.0093,1.5,0.993,-0.0758,-0.0702,1.44,1.11,1.98
O=C1[C@@]23C=C(Br)[C@H](C[C@@H]2COC3)[C@]12CO2,-2.09,-1.96,-1.16,-1.01,-1.25,0.0388,-0.234,0.0256,-0.0722,-1.5
O=C1OCC=C[C@H]2OC34C=CCN(Cn5nnc6ccccc65)C(=O)[C@H]3N(CCCCCO)C(=O)[C@@H]4[C@@H]12 (stereo not given in full),-0.129,-0.0996,-1.3,-0.497,0.0598,0.184,-0.209,0.105,3.17,-0.464
COC(=O)[C@]1(Cc2ccccc2)N=C(c2ccc(OCCCO)cc2)O[C@@H]1c1ccccc1N=[N+]=[N-],1.33,-3.25,0.123,0.39,0.245,-0.0236,-0.0709,-0.595,-0.279,0.0359
COc1ccc([Si](C)(C)[C@@H]2[C@@H](CC(=O)N3Cc4ccccc4C[C@H]3CO)O[C@]3(C(=O)N(Cc4cccc(N5CCC5=O)c4)c4ccccc43)[C@H]2C)cc1,1.12,-3.58,0.558,0.18,0.0915,-0.1,-0.0709,0.0001,0.111,1.08
NC(=O)[C@@H]1[C@H]2C(=O)O[C@H](c3ccccc3)[C@H](c3ccccc3)N2[C@H](c2ccc(O)cc2)[C@@]12C(=O)Nc1ccc(C#CC3=CCCCC3)cc12,1.42,-3.23,-0.585,0.573,0.199,0.065,1.78,1.01,0.453,0.334
COCCOC(=O)N1C(=O)[C@@]2(c3cc(C#CC4=CCCCC4)ccc31)[C@H](c1ccc(OCCO)cc1)N1[C@H](c3ccccc3)[C@H](c3ccccc3)OC(=O)[C@H]1[C@@H]2C(=O)N1CCc2cc(OC)c(OC)cc2C1,1.24,-0.829,1,0.933,0.43,0.139,0.0611,0.121,1.71,0.595
C=CC1c2cc(O)c(OC)cc2CCN1Cc1cccc(OC(F)(F)F)c1 (stereo not given),0.625,-1.79,-0.154,0.667,-0.566,-0.175,-0.0146,-0.483,0.828,0.39
C=CCC(OC(C)=O)[C@@H]1[C@@H](N(Cc2ccc(-c3cccc(C(F)(F)F)c3)o2)C(=O)Cc2ccc(OC)cc2)c2cc(OCCCO)ccc2N1C(=O)c1ccc2ccccc2c1 (stereo not given in full),-0.759,0.613,-0.394,-0.477,-0.506,-0.124,-0.214,-0.261,-0.157,-0.0185
CC(=O)NCCCC[C@@H]1NC(=O)[C@H]2C[C@@H](C(=O)NCCCCCNC(=O)CS)[C@@H](c3ccc(O)cc3)N2C1=O,0.46,-0.0987,-0.574,0.362,0.438,-0.0919,-0.0035,-0.196,0.177,0.117
COc1ccc(CCNC(=O)[C@@]2(C)c3ccccc3C(=O)N(c3ccc(C)cn3)[C@H]2c2ccc(CO)cc2)cc1,-0.992,-0.583,-0.839,-0.4,-0.141,-0.096,1.9,-0.118,0.56,-0.438
COCCOC(=O)N1C(=O)[C@@]2(c3cc(C#CC4=CCCCC4)ccc31)[C@H](C(N)=O)[C@H]1C(=O)O[C@H](c3ccccc3)[C@H](c3ccccc3)N1[C@@H]2c1ccc(O)cc1,1.13,-1.76,0.959,1.16,-0.308,-0.107,-0.0362,-0.0956,0.923,1.51
C=CCN1Cc2ccccc2[C@@H]2OC(c3ccc(OCCCO)cc3)=N[C@]2(CCS(=O)(=O)c2ccccc2)C1=O,1.33,-1.48,0.954,0.804,-0.321,-0.0009,0.377,0.714,1.58,1.42

# — PubChem BioAssay
